Source: PubChem (Paczesny and Yang Labs, IUPUI and University of Michigan)
The full list was thinned out, with hits kept by preference.
ST2 inh – inhibitors of human ST2 (IL1RL1) binding to IL-33, primary screen, biochemical, AlphaLISA; AlphaLISA ST2-Fc/biotin-IL-33 interaction, 1 h; inhibition, % for hits at 17 µM; hit rate 2.3% among 78,000; AID 1259354, 2018; in the data active = inhibition above about 30%
Target sequence (Q01638 whole entry, looked up): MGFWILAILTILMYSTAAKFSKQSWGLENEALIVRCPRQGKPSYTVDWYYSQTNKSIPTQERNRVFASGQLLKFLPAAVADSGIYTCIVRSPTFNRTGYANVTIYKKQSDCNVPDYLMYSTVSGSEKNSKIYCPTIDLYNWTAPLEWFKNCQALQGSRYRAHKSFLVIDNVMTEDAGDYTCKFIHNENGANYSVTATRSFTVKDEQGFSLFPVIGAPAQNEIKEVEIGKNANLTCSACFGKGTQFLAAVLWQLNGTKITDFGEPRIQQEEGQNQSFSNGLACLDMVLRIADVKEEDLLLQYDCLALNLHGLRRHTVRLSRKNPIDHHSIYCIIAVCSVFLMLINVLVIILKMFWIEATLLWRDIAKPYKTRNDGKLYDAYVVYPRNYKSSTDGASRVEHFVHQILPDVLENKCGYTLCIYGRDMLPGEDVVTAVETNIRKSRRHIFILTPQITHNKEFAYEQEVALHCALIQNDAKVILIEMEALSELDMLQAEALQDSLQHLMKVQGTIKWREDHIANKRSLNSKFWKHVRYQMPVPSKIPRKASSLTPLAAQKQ
Active calls of the source: *; i = inactive; ! = repeats disagree.

SMILES	ST2 inh
COc1cc(/C=C2\C=C(c3ccc(Cl)cc3)OC2=O)c([N+](=O)[O-])cc1OC	i
Cc1ccc(NC(=O)/C=N\OC(=O)NC2CCCCC2)cc1	i
CCOc1ccc(S(=O)(=O)NCCO)cc1	i
Cc1ccn2c(NC3CCCC3)c(-c3ccccn3)nc2c1	38.0%*
CCOc1ccc([N+](=O)[O-])cc1C1Nc2ccccc2-c2nnc(SC)nc2O1 (stereo unspecified)	i
O=C(CN1CCCN(Cc2ccccc2Cl)S1(=O)=O)Nc1ccc2c(c1)OCO2	i
O=C(O)/C=C/c1ccccc1O[C@@H]1O[C@H](CO)[C@@H](O)[C@H](O)[C@H]1O	i
Cc1cn(-c2ccccc2)[nH]c1=O	i
CCC(=O)N1CCc2cc(S(=O)(=O)NC(C(=O)N3CC(C)CC(C)C3)C(C)C)ccc21 (stereo unspecified)	i
Cc1cc(C(=O)NCc2ccccc2)c(=O)[nH]c1C	i
COc1ccc2cc3cc(C(=O)NCCN4CCOCC4)oc3nc2c1	i
C=CCc1cccc(C=Nc2ccc(Br)cc2)c1O	39.0%*
CC1CC(=O)C2=C(CCC3(O)C2C(=O)c2cccc(O)c2C3O)C1 (stereo unspecified)	31.0%*
C#CCOc1nc2c(c(=O)n(C)c(=O)n2C)n1Cc1ccccc1Cl	i
CCOC(=O)C1(CCCc2ccccc2)CCN(C(=O)c2nonc2C)CC1	i
COc1ccc2cc3cc(C(=O)Nc4cccc(SC)c4)oc3nc2c1	34.0%*!
CCCNC(=O)C(=O)Nc1cccc(Cl)c1	i
Cc1ccc(N2C(=O)CC(N3CCc4ccccc4C3)C2=O)cc1C (stereo unspecified)	i
COc1ccc(CNC(=O)[C@H]2O[C@H](CCN3CCN(c4ccccc4)CC3)CC[C@@H]2O)cc1	i
CSc1ccc2cc(CN(C)C(C)c3ccccn3)c(=O)[nH]c2c1 (stereo unspecified)	i
COCCNC(=O)c1c[nH]c2ccc(S(=O)(=O)Nc3cccc(C(F)(F)F)c3)cc2c1=O	i
COc1cc(C=O)cc(C=O)c1O	i
CN(C1CCCCC1)S(=O)(=O)c1cccc2cccnc12	i
CN(C)Cc1cc(CN(C)C)c(O)c(CN(C)C)c1	i
Cc1ccc(S(=O)(=O)Nc2ccccc2-c2ccccc2)cc1	i
SMILES	ST2 inh
CC(C)Cn1nc(C(=O)NC2CCCC2)c2c1CCN(C(=O)c1cccc(N3CCCC3=O)c1)C2	i
COc1ccc(Br)c2c1-c1nc(NC(=O)c3ccccc3)sc1C2	i
CC(NC(=O)c1cccc([N+](=O)[O-])c1)c1ccccc1 (stereo unspecified)	i
COc1ccc(CC(=O)Nc2c3c(nn2C(C)(C)C)CSC3)cc1	i
O=C(CSc1ncn(-c2ccccc2)n1)c1ccccc1	i
O=C1/C(=C\c2cccc([N+](=O)[O-])c2)N=C2CCCCCN12	36.0%*
COc1cc(NC(=O)COc2cc(C)ccc2C)c(OC)cc1Cl	i
O=[N+]([O-])c1cc([N+](=O)[O-])c2c(OCc3ccccc3)nsc2c1	43.0%*
COCCNC(=S)N[C@H]1C[C@H]2C(=O)NC[C@@H](CCC(=O)N3CCOCC3)N2C1	i
COc1ccc(Br)cc1/C=C1/SC(=N)N(c2ccc3c(c2)OCO3)C1=O	40.0%*
Cc1cc(C)c(C#N)c(SCc2[nH]nc3c2[C@@H](c2ccccc2[N+](=O)[O-])C(C#N)=C(N)O3)n1	i
Cc1cc(C)nc(NS(=O)(=O)c2ccc(NC(=O)c3ccc(Br)cc3)cc2)n1	i
Nc1ccc(-c2nnc3n2CCCCC3)cc1	i
O=C(CCc1ccco1)NC1CCCN(CCc2ccccc2)C1 (stereo unspecified)	31.0%*
COC(=O)c1cccc(C(=O)Nc2cnc3ccccc3c2)n1	i
COc1cccc(NC(=O)N[C@H]2[C@H](O)[C@@H](N3CCN(C(C)=O)CC3)[C@@H]3OC[C@H]2O3)c1	i
O=C(CSc1nnc2sc3ccccc3n12)Nc1ccc(F)c(Cl)c1	i
COc1ccc(S(=O)(=O)NC[C@H]2O[C@@H](CO)[C@@H](O)[C@H]2N2CCN(c3ccccc3OC)CC2)cc1	i
COc1ccc2nc3oc(C(=O)Nc4ccc(F)cc4F)cc3cc2c1	i
Cn1c(=O)c2c(nc(CN3CCOCC3)n2Cc2ccc(Cl)cc2Cl)n(C)c1=O	i
Cc1cc(C)c(S(=O)(=O)N2CCCCC2)cc1S(=O)(=O)N1CCCCC1	i
Cn1c(=O)c2c(nc(OCCc3ccccc3)n2Cc2ccccc2F)n(C)c1=O	30.0%*
Ic1ccc(NCc2cn3ccccc3n2)cc1	i
CCN1CCN(Cc2ccc(-c3ccccc3)cc2)CC1	i
O=C(CN1C(=O)c2ccccc2C1=O)Nc1ccc(Br)cc1	34.0%*
Cn1nc(-c2ccc(Cl)cc2)c2cc(C(=O)Nc3ccc4c(c3)OCO4)sc21	i
COc1ccc2c(C)nc(N3CCCC(C(=O)NCCc4cccc(F)c4)C3)nc2c1 (stereo unspecified)	i
CC1=NN(c2cccc(Cl)c2)C(=O)/C1=C\c1ccc(C)cc1	30.0%*
